# Rows were chosen to be rich in hits. Some 2.7% of all compounds tested hit in one or more screens of this group.
# bovine MsrA act: bovine MsrA enzyme activators, primary screen, biochemical, absorbance, HTS. 0.3% of 360,000 active. purified bovine MsrA, absorbance read-out. activation, % at 10.6 µM. AID 602163, 2012. Methionine sulfoxide reductase A (Bos taurus); in the data active = activation above about 7.5%
# rCAG binder: binders of r(CAG) RNA repeats, primary screen, biochemical, fluorescence; inhibition, % at 3 µM; 1.3% of 370,000 active; r(CAG) RNA repeat, TO-PRO-1 dye displacement fluorescence;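 active = inhibition above the plate cutoff, the mean of all test compounds on that plate plus 3 SD, cut at about 35% in these data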;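 also: higher means more dye released from RNA so lower well fluorescence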
# MsrA inh: bovine MsrA enzyme inhibitors, primary screen, biochemical, absorbance, HTS; Methionine sulfoxide reductase A (Bos taurus); inhibition, % at 15.5 µM; 0.75% of 360,000 active; purified bovine MsrA, absorbance read-out; in the data active = inhibition above about 4.5%
# NadD block: inhibitors of S. aureus NadD, primary screen, biochemical, colorimetric, uHTS | inhibition, % at 20 µM | purified NadD enzyme, colorimetric absorbance read-out | 0.78% of 360,000 active | Nicotinate-nucleotide adenylyltransferase NadD (Staphylococcus aureus N315); in the data active = inhibition above about 26%
# NadD inh conf: inhibitors of S. aureus NadD, confirmation, biochemical, colorimetric, single concentration; inhibition, % at 20 µM; shares compounds with NadD block; 13% of 2,000 active; purified S. aureus NadD, colorimetric enzyme assay; in the data active = inhibition mostly above about 42%, no sharp cut-off; inactive = mostly below about 42%
# rCAG bind conf: small molecules binding CAG repeat RNA – biochemical, fluorescence, confirmation; r(CAG) RNA repeat, TO-PRO-1 dye displacement fluorescence; shares compounds with rCAG binder; 70% of 4,300 active; inhibition, % at 3 µM;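 active = inhibition above a per-plate cutoff, the mean inhibition of sample wells plus 3 SD, cut at about 35% in these data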;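 also: loss of TO-PRO-1 fluorescence as compound displaces dye from 1x1 AA loop RNA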
# DNA CAG counter: displacement of TO-PRO-1 from CAG DNA duplex, counter-screen for rCAG RNA repeat binder project, biochemical, fluorescence, TO-PRO-1 dye, d(CAG) DNA oligo. shares compounds with rCAG binder. inhibition, % at 3 µM. d(CAG) DNA oligo TO-PRO-1 dye displacement. 94% of 4,300 active;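 active = inhibition above its plate's cutoff, the mean test-well inhibition plus 3 SD, cut at about 4.8% in these data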;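 also: hits displace the dye from DNA and so lower well fluorescence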
# DNA CAG DR: inhibitors of DNA CAG/GTC TO-PRO-1 complex, dose response, counter-screen for rCAG RNA repeat binder project, biochemical, fluorescence, TO-PRO-1 dye. AID 686960, 2013. IC50, µM. DNA CAG/GTC duplex TO-PRO-1 dye displacement fluorescence. 20% of 250 active. shares compounds with rCAG binder; in the data active = IC50 below about 10 µM
# A number is an active result; - = inactive; . = no result shown.
SMILES,bovine MsrA act,rCAG binder,MsrA inh,NadD block,NadD inh conf,rCAG bind conf,DNA CAG counter,others
Cc1cc(C)nc(NS(=O)(=O)c2ccc(NC(=O)CN3C(=O)S/C(=C\c4ccccc4)C3=O)cc2)n1,-,60,-,41,-,69,30,
CCOC(=O)C1=C(N)n2c(s/c(=C/c3ccco3)c2=O)=C(C(=O)OC)C1c1ccco1 (centres undefined),-,57,-,31,-,-,14,
Cc1cccc(C)c1NC(=O)NS(=O)(=O)c1ccccc1,-,-,-,-,.,.,.,
CCCCN1C(=O)Cc2c1nc(N)c1c(N)nc(N(CCC)CCC)c(C#N)c21,-,-,-,-,.,.,.,
Cc1ccc(S(=O)(=O)CCC(=O)OCc2nnc(-c3ccccc3)o2)cc1,-,-,-,-,.,.,.,
COc1ccc(CC(=O)NCC(=O)NCc2cc(=O)n(C)c(=O)n2C)cc1,-,-,-,-,.,.,.,
CC1CCc2c(sc(NC(=O)COC(=O)c3ccc(NC(=O)CC#N)cc3)c2C#N)C1 (centres undefined),-,39.4,-,36.1,-,37.0,17.7,
Clc1ccc(C2=Nn3c(nnc3-c3cc(-c4ccccc4)n[nH]3)SC2)cc1,-,-,-,45,-,.,.,
CCOc1ccc(C(=O)Nc2cc(-c3nc4ccccc4[nH]3)ccc2Cl)cc1[N+](=O)[O-],-,-,-,33.6,-,.,.,
CCOC(=O)N1CCN(S(=O)(=O)c2ccc(C(=O)N(CCN(CC)CC)c3nc4c(C)cccc4s3)cc2)CC1,-,-,-,-,.,.,.,
Cn1c(/C=C/c2cccc([N+](=O)[O-])c2)c([N+](=O)[O-])c(=O)n(C)c1=O,-,-,-,-,.,.,.,
CC[C@H](NC(=O)/C=C/[C@H]1O[C@@H](n2cc(C)c(=O)[nH]c2=O)C[C@@H]1O)c1ccccc1,-,-,-,-,.,.,.,
Cc1ccc(NC(=O)c2cc3c(s2)CCCC3)cc1S(=O)(=O)Nc1ccccc1Cl,-,47,-,30,-,38,13,
O=C1NC[C@H](Cc2ccccc2)N(C[C@H]2CCCN2C[C@H](Cc2ccccc2)N2C[C@H](Cc3ccc(O)cc3)N(CC3CCCCCC3)C(=O)C2=O)C1=O,-,-,-,31,48,.,.,
Cc1ccc(NS(=O)(=O)c2cc([N+](=O)[O-])ccc2NNC(=S)Nc2cc(C)ccc2C)c(C)c1,-,49.8,-,46.5,-,83.6,44.1,
O=C(COC(=O)c1c2c(nc3ccccc13)/C(=C\c1ccco1)CC2)NC1CCCC1,-,60,-,64,51,59,33,
COc1ccccc1/C=C1/SC(=O)N(CCC(=O)Nc2ccc(S(=O)(=O)Nc3nccs3)cc2)C1=O,-,79,-,56,-,80,46,
O=C(CC12CC3CC(CC(C3)C1)C2)NC1CC1,-,-,-,-,.,.,.,
CCN(CC)S(=O)(=O)c1ccc(C(=O)Nc2nnc(NC(=S)Nc3ccccc3)s2)cc1,-,61,-,47,-,64,33,
CS(=O)(=O)c1sc2nc(-c3cccs3)cc(-c3ccccc3)c2c1N,-,65,-,74,-,70,36,
OCCCn1c(C2CCCN2c2nc(-c3ccc(F)cc3)cs2)nc2cc(Cl)c(N3CCCCC3)cc21 (centres undefined),-,-,-,33,-,.,.,
COc1cc(NS(=O)(=O)c2ccc(NC(=O)/C(=C/c3ccccc3Cl)NC(=O)c3ccccc3)cc2)nc(OC)n1,-,73.8,-,33.1,48.9,78.7,33.7,DNA CAG DR=9.82
CC(C)CC(C(=O)Nc1oc(-c2ccccc2)c(-c2ccccc2)c1C#N)N1C(=O)c2ccccc2C1=O (centres undefined),-,51,-,36,-,39,19,
Cc1ccc(-n2c([O-])nc(-[n+]3ccccc3)c2C=O)cc1,-,-,-,-,.,.,.,
Nc1ccn(Cc2ccc(F)cc2)n1,-,-,-,-,.,.,.,
SMILES,bovine MsrA act,rCAG binder,MsrA inh,NadD block,NadD inh conf,rCAG bind conf,DNA CAG counter,others
Cc1cccc(C2(c3cccc(C)c3)CC2C(=O)Nc2ccc([N+](=O)[O-])cc2O)c1 (centres undefined),-,49.1,-,30.0,49.8,52.0,21.9,
O=C(N/N=C/c1ccc(-c2ccc(Cl)c(C(=O)O)c2)o1)c1cc2c(ccc3ccccc32)o1,-,52,-,39,52,86,61,
COc1ccc(S(=O)(=O)NCc2cccnc2)cc1NC(=O)c1ccccc1C,-,66.1,-,83.1,-,59.4,34.0,
O=C(OCc1cn(Cc2c(F)cccc2F)nn1)N1CCCC1,.,-,.,.,.,.,.,
CCc1cccc(NC(=O)CN(C)S(=O)(=O)c2cccc3cccnc23)c1,-,-,-,-,.,.,.,
COc1cc(/C=N/NC(=O)Cn2nc([N+](=O)[O-])cc2C)cc(Br)c1OCc1ccccc1,-,-,-,35,-,.,.,
COc1ccc(N/C(N)=N/c2nc(CSc3ccc(Cl)cc3)cc(=O)[nH]2)cc1,-,-,-,-,.,.,.,
Cc1onc(-c2ccccc2)c1C(=O)NC(=S)Nc1sc2c(c1C#N)CCC(C)C2 (centres undefined),-,42,-,36,-,-,15,
CC(C)NC(=O)CCCN1C(=O)c2ccccc2Sc2ncccc21,-,-,-,-,.,.,.,
O=C1OC(c2cccs2)=N/C1=C\c1ccc(-c2ccccc2Cl)o1,-,40,-,39,-,37,16,
N#Cc1c(Cl)nsc1NC(=O)c1ccccc1,-,-,-,-,.,.,.,
O=C(/C=C/c1ccco1)NC(=S)Nc1nc(-c2ccc3ccccc3c2)cs1,-,40,-,30,-,-,14,
CC(=O)N1CCN(S(=O)(=O)c2cccc(C(=O)NC3CC3)c2)CC1,-,-,-,-,.,.,.,
N#Cc1c(NC(=O)CSc2ncnc3sccc23)oc(-c2ccco2)c1-c1ccco1,-,44,-,58,58,55,24,DNA CAG DR=-
Cc1ccccc1NC(=O)OC1CCC12CCC(c1ccccc1)CC2 (centres undefined),.,-,.,.,.,.,.,
CCc1cccc2c(/C=N/NC(=O)c3cccc(S(=O)(=O)Nc4ccccc4Cl)c3)c[nH]c12,-,57,-,32,52,72,31,DNA CAG DR=-

# High-throughput results as filed in PubChem BioAssay.
